# According to PubChem BioAssay (NCI):
# “And” between values parts separate entries of the source, which are not always exact repeats. Identical values can stand only once. Compounds without any hit were thinned out: in the full panel of roughly 83,000, 20% have a hit.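 Percent growth is the endpoint: 0 to 100 indicates growth inhibition (40 means 60% inhibition), 0 means no net growth, and negative values indicate cell death.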 Values without a mark were called inactive. The source made the active and inactive calls. Where a SMILES comes first, the peptide text is derived from it. The star is where a group is joined. Trt = c1ccc(C(c2ccccc2)(c2ccccc2)*)cc1; Cbz = O=C(OCc1ccccc1)*
# Tested on: OVCAR-4 ovarian
# Test: NCI-60 one-dose screen, 48 h (100 = growth as untreated, 0 = no growth, -100 = all killed)
# Conditions: 10 µM
# Protocol: Growth inhibition of the OVCAR-4 human tumor cell line is measured as a screen for anti-cancer activity. Cells are grown in 96 well plates and exposed to the test compound for 48 hours. Compounds are tested at a single concentration, which is 10^-5 M for most compounds. The reported endpoint is percent growth (GI% or GIPRCNT), where numbers from 0 - 100% represent growth inhibition, and numbers from -100% - 0 represent cell death. For example, a value of 40 represents 60% growth inhibition. A value of 0 means no net growth occurred over the course of the experiment. A value of -40 indicates 40% of cells at the beginning of the experiment died by the end of the experiment. A value of -100 means all cells are dead at the end of the experiment.
# NCI-60 Human Tumor Cell Lines Screen was performed using the standard one-dose NCI protocol, which is described in more detail at https://dtp.cancer.gov/discovery_development/nci-60/default.htm.
# Compounds with GIPRCNT values below 10 were considered active. Activity score was based on GIPRCNT using the following formula: […]
# Score is 0 for GIPRCNT values of 100 or above, 50 for GIPRCNT values of 0, and 100 for GIPRCNT values of -100.
row,Compound,growth
1,CN(C)C(=O)c1ccc(SC(=S)NCc2ccccc2)cc1,113%
2,O=C(O)c1c(Cl)c(Cl)c(Cl)c(Cl)c1-c1c2cc(I)c(=O)c(I)c-2oc2c(I)c(O)c(I)cc12,104% and 110% and 72.9%
3,O=C(Nc1c(Cl)cccc1Cl)Oc1cccc2cccnc12,15.9%

# Same assay, conditions: 10 µM unless noted
row,Compound,growth
1,O=C(/C=C/C=C/c1ccccc1)c1ccco1,78.7%
2,CC1OC2CC(=O)OC2C2=C1C(=O)c1c(O)cccc1C2=O (stereo not given),-98.5% (active)
3,CN(C)c1ccc(N=Nc2cccc3ccccc23)cc1,81.4%
4,CCCCCCCCCCCCCCCCN(CC)CC,-6.38% (active)
5,S=C(NCCNC(=S)[S][Sn]([c]1ccccc1)([c]1ccccc1)[c]1ccccc1)[S][Sn]([c]1ccccc1)([c]1ccccc1)[c]1ccccc1,-100% (active)
6,O=C(Oc1cccc2cccnc12)c1ccccc1,84.6% and 116%
7,O=C(/C=C\c1cc(Br)ccc1O)/C=C/c1cc(Br)ccc1O,15.2%
8,N#CSCc1ccc(CSC#N)c(Cl)c1,85.2%
9,CCOC(=O)/C(=C\c1ccc(-c2ccccc2)cc1)C(C)=O,105%
10,Cc1ccc2nc(C[n+]3ccc4ccccc4c3)ccc2c1,43.8%
11,Nc1ncnc2c1ncn2C1OC(CO)C(O)C1O (stereo not given),123% and 83.8% and 91.7%
12,CCC1OC(OC)C=CC1=O (stereo not given),103%
13,CC(C)(C)CC(C)(C)c1ccc(OCCSC(=N)N)cc1,41.2%
14,CN(C)C(=O)SC1=C(c2c(Cl)cccc2Cl)C(=O)c2ccccc21,-11.6% (active)
15,O=C1c2ccccc2C(=O)c2sc(Nc3cccc(Cl)c3)nc21,-9.21% (active)
16,COc1cc(NS(C)(=O)=O)ccc1Nc1c2ccccc2nc2ccccc12,87.8% [2.5 µM]
17,COC(=O)C(CSC(c1ccccc1)(c1ccccc1)c1ccccc1)NC(=O)C(CC(N)=O)NC(=O)OCc1ccccc1 (stereo not drawn) (Cbz-Asn-Cys(Trt)-OMe; configuration not given here),39.5%

row,Compound,growth
1,NC1=CC(=O)c2ccccc2C1=O,87.7%
2,COC(=O)Nc1nc2ccc(C(=O)c3ccccc3)cc2[nH]1,52.6% and 72.1% and 39.6%
3,C1=C(c2ccccc2)C(c2ccc(OCCN3CCCCC3)cc2)Oc2ccccc21 (stereo not given),64%
4,CC(C)c1ccc2nc3ccc(C(=O)NCCN4CCN(c5ccccc5)CC4)cn3c(=O)c2c1,63.9%
5,O=C1OCc2cccc3cccc1c23,97.1%
6,Cc1ccc2nc(-[n+]3cc4ccccc4cc3C)ccc2c1,28.6%
7,O=C(Nc1ccccc1)Oc1c(Cl)c(Cl)c(Cl)c(Cl)c1Cl,111% and 91.9%
8,CC(=O)C(=Cc1ccc(C=C(C(C)=O)C(C)=O)cc1)C(C)=O,30.4%
9,CCC(CC)COC(=O)c1ccc(O)c(O)c1,77.2%
10,CN(C)c1ccc(C(=C2C=CC(=[N+](C)C)C=C2)c2ccc(N(C)C)cc2)cc1 (tested in a mixture with another compound),-40.1% (active)
11,CNC(=O)N/N=C/c1ccc([N+](=O)[O-])o1,108%
12,O=C1NC(=O)/C(=C/C=C/c2ccccc2)S1,70.1%
13,O=C(O)c1ccc2c3c(ncnc13)-c1ccccc1C2=O,91.7%
14,CCN1/C(=C\c2cc[n+](CC)c3ccccc23)C=Cc2ccccc21,12.9%
15,Cc1cc(N)c2ccccc2[n+]1CCCCCCCCCC[n+]1c(C)cc(N)c2ccccc21,21.2% and 19.8%
16,O=C(/C=C/c1cccc(Cl)c1)c1ccccc1,97.8% and 92.9%
17,CCCCCC(CCCCC)C(=O)O,106%

# Same assay, conditions: 100 µM
row,Compound,growth [%]
1,CN(C)C(=O)c1ccc(SC(=S)NCc2ccccc2)cc1,43.8
2,O=C(O)c1c(Cl)c(Cl)c(Cl)c(Cl)c1-c1c2cc(I)c(=O)c(I)c-2oc2c(I)c(O)c(I)cc12,53.2
3,O=C(Nc1c(Cl)cccc1Cl)Oc1cccc2cccnc12,14.5
